According to PubChem BioAssay (Tox21):
Inconclusive results are not listed. Active and inactive are the calls of the source. Unless noted, calls come from the whole dose curve.

What was measured:
[1] = molecular target: Nuclear receptor subfamily 1 group I member 3 (Homo sapiens) (UniProt Q14994); test: qHTS assay to identify small molecule agonists of the constitutive androstane receptor (CAR) signaling pathway (AID 1224839; active = well fitted activation curve with a large enough effect in the repeat runs;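 note: HepG2 cells stably carrying human CAR and a CYP2B6 luciferase reporter; series mostly up to about 92 µM; nearly all actives have a fitted effect of over 15% in size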)
Summary of the method: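 Compounds tested at 15 concentrations on HepG2 cells stably harbouring hCAR and CYP2B6-2.2kb reporter constructs, co-treated with PK11195 (0.75 uM final), 24 h at 37 C; luminescent reporter signal quantified.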

[2] = qHTS assay to identify small molecule antagonists of the estrogen related receptor signaling pathway with the pleiotropic PPARgamma coactivator (PGC) from Tox21 10K library - cell viability counter screen (AID 1224840; active = well fitted cell-killing curve with a large enough effect in the repeat runs, not every such curve was filed as active; note: nearly all actives have a fitted effect of over 40% in size)
Summary of the method: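 Compounds in DMSO, alongside positive and negative controls, were pinned onto PGC/ERR cells (2,000 per well). Exposure lasted 17.5 hours at 37 C, followed by a 30-minute CellTiter-Fluor incubation and fluorescence reading.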

[3] = molecular target: Thyrotropin receptor (Homo sapiens) (UniProt P16473); test: qHTS assay to identify small molecule agonists of the thyroid stimulating hormone receptor (TSHR) signaling pathway (AID 1224843); note: nearly all actives have a fitted effect of over 45% in size
Summary of the method: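 HEK293 cells stably bearing the thyrotropin receptor were plated at 800 cells/well and challenged with compound (30 min, RT). Accumulated cAMP was quantified via cAMP-d2 competing for cryptate-tagged antibody.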

[4] = qHTS assay to identify small molecule agonists of the hypoxia (HIF-1) signaling pathway - cell viability counter screen (AID 1224844); note: nearly all actives have a fitted effect of over 50% in size
Summary of the method: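 Luminescent ATP content (CellTiter-Glo, 30 min, room temperature) served as the viability measure in HRE-bla ME-180 cells exposed to compounds for 17 hrs in low-serum medium (0.5% dialyzed FBS).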

[5] = qHTS assay to identify small molecule agonists of H2AX (AID 1224845; active = well fitted activation curve with a large enough effect in the signal ratio in the repeat runs, not every such curve was filed as active; the % refers to the signal ratio)
Summary of the method: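 Phospho-H2AX Ser139 measured by HTRF (ex 320 nm; em 665 and 620 nm) after 24 hr antibody incubation. Compounds, 15 concentrations, 0.76% DMSO, were applied to CHO-K1 cells for 3hr at 37C before lysis.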

[6] = qHTS assay to identify small molecule agonists of the hypoxia (HIF-1) signaling pathway (AID 1224846; active = well fitted activation curve with a large enough effect in the signal ratio in the repeat runs, not every such curve was filed as active; the % refers to the signal ratio)
Summary of the method: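 Measured by blue/green FRET after loading CCF4-AM: beta-lactamase expressed from a hypoxia response element in ME-180 cells. Test agents were delivered in DMSO and left 17 hrs; cells had been plated 5 hrs earlier in low-serum (0.5% dialyzed FBS) medium.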

[7] = qHTS assay to identify small molecule agonists of H2AX - cell viability counter screen (AID 1224847); note: top concentration of the series differs between compounds; nearly all actives have a fitted effect of over 30% in size
Summary of the method: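 Compounds tested at 15 concentrations were incubated 3 hr at 37C with wild-type CHO-K1 cells; cellular ATP-based luminescence (CellTiter-Glo) indicated viability.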
% is set by controls: 0 for no effect and ±100 for the full control effect.

Chain of Nuclear receptor subfamily 1 group I member 3 (Homo sapiens) (Q14994 whole entry, looked up): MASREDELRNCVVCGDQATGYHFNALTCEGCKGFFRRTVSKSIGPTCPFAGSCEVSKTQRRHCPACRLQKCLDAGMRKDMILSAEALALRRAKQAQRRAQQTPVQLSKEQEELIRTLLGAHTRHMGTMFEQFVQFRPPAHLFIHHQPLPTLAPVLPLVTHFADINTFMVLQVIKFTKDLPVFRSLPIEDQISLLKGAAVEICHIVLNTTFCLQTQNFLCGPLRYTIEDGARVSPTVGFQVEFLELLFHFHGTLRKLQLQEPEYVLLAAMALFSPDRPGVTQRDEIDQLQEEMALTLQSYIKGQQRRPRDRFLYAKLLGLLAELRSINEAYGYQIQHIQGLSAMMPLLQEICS
Chain of Thyrotropin receptor (Homo sapiens) (P16473 whole entry, looked up): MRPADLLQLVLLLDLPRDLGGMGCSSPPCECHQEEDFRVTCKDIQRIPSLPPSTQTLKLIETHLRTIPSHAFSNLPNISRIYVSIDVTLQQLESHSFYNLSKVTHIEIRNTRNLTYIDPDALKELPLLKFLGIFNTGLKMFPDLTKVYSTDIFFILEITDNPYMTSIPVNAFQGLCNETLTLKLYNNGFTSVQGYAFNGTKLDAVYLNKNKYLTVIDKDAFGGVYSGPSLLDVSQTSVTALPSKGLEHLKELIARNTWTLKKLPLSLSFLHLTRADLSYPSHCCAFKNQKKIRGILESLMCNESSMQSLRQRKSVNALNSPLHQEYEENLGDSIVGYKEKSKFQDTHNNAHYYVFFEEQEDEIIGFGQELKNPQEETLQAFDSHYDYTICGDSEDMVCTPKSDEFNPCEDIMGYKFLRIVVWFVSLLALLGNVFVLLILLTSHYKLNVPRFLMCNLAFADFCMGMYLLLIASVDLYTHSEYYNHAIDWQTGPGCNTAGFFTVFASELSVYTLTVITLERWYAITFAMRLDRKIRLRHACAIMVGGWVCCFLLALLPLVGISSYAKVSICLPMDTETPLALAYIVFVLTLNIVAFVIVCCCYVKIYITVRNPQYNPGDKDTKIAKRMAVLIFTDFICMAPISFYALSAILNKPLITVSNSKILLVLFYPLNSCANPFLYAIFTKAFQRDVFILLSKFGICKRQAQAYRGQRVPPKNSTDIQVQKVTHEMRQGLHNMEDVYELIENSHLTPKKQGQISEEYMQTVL

C=CC(=O)CCCCC
inactive: Potency [1] | outcome [2] | outcome [3] | outcome [4] | outcome [5] | outcome [6] | outcome [7]

CCCCOCCOC(=O)COc1ccc(Cl)cc1Cl
inactive: Potency [1] | outcome [2] | outcome [3] | outcome [4] | outcome [5] | outcome [6] | outcome [7]

COC(=O)c1ccccc1C(=O)O
inactive: Potency [1] | outcome [2] | outcome [3] | outcome [4] | outcome [5] | outcome [6] | outcome [7]

O=C(Cn1ccnc1[N+](=O)[O-])NCc1ccccc1
inactive: Potency [1] | outcome [2] | outcome [3] | outcome [4] | outcome [5] | outcome [6] | outcome [7]

O=C(Cl)c1ccccc1[N+](=O)[O-]
inactive: Potency [1] | outcome [2] | outcome [3] | outcome [4] | outcome [5] | outcome [6] | outcome [7]

Cc1ccc(C(=O)O)cc1[N+](=O)[O-]
inactive: Potency [1] | outcome [2] | outcome [3] | outcome [4] | outcome [5] | outcome [6] | outcome [7]

[O]=[Mo](=[O])=[O]
inactive: activation [1] -3.75% [at 19 µM] | viability change, negative = cytotoxic [2] -2.25% [at 19 µM] | activation [3] -6.48% [at 19 µM] | activity change, negative = cytotoxicity [4] -18.3% [at 15.8 µM] | activation (H2AX phosphorylation) [5] -3.3% [at 31.6 µM] | activation [6] -0.622% [at 15.8 µM] | activity change, negative = cytotoxicity [7] -2.98% [at 31.6 µM]

CC(=O)CC(=O)OC(C)(C)C
inactive: Potency [1] | outcome [2] | outcome [3] | outcome [4] | outcome [5] | outcome [6] | outcome [7]

CC(C)[C@H]1CC[C@H](C)C[C@@H]1O
inactive: Potency [1] | outcome [2] | outcome [3] | outcome [4] | outcome [5] | outcome [6] | outcome [7]

CC(O)COC(C)(C)C (configuration not stated)
inactive: Potency [1] | outcome [2] | outcome [3] | outcome [4] | outcome [5] | outcome [6] | outcome [7]

O=NN(CCCl)C(=O)NC1CCCCC1
inactive: Potency [1] | outcome [2] | outcome [3] | outcome [4] | outcome [5] | outcome [6] | outcome [7]

Cc1c(Cl)cccc1Cl
inactive: Potency [1] | outcome [2] | outcome [3] | outcome [4] | outcome [5] | outcome [6] | outcome [7]

CCCCOCC(C)O (configuration not stated)
inactive: Potency [1] | outcome [2] | outcome [3] | outcome [4] | outcome [5] | outcome [6] | outcome [7]

CC(=O)OC1CCCCC1C(C)(C)C (configuration not stated)
inactive: Potency [1] | outcome [2] | outcome [3] | outcome [4] | outcome [5] | outcome [6] | outcome [7]

CC1OCCC1=O (configuration not stated)
inactive: Potency [1] | outcome [2] | outcome [3] | outcome [4] | outcome [5] | outcome [6] | outcome [7]

O=Cc1cc2ccccc2o1
inactive: Potency [1] | outcome [2] | outcome [3] | outcome [4] | outcome [5] | outcome [6] | outcome [7]

O=C1CCC(=O)N1Cl
inactive: Potency [1] | outcome [2] | outcome [3] | outcome [4] | outcome [5] | outcome [6] | outcome [7]

O=C(CN1CCNCC1)NC1CCCCC1
inactive: Potency [1] | outcome [2] | outcome [3] | outcome [4] | outcome [5] | outcome [6] | outcome [7]

C[Si]1(C)O[Si](C)(C)O[Si](C)(C)O[Si](C)(C)O[Si](C)(C)O1
inactive: Potency [1] | outcome [2] | outcome [3] | outcome [4] | outcome [5] | outcome [6] | outcome [7]

CCCCCCCCCOC(=O)c1ccccc1C(=O)OCCCCCCCCC
inactive: Potency [1] | outcome [2] | outcome [3] | outcome [4] | outcome [5] | outcome [6] | outcome [7]

O=C1c2ccccc2C(=O)c2cc(Cl)ccc21
inactive: activation [1] 8.38% [at 8.39 µM] | viability change, negative = cytotoxic [2] 5.77% [at 8.39 µM] | activation [3] -6.72% [at 8.39 µM] | activity change, negative = cytotoxicity [4] 10.7% [at 6.97 µM] | activation (H2AX phosphorylation) [5] 2.59% [at 14 µM] | activation [6] -0.0803% [at 7.01 µM] | activity change, negative = cytotoxicity [7] 4.41% [at 14 µM]

CCNC(=O)NCc1cccc(Cl)c1
inactive: Potency [1] | outcome [2] | outcome [3] | outcome [4] | outcome [5] | outcome [6] | outcome [7]

COc1cc(/C=C/C(N)=O)cc(OC)c1OC
inactive: Potency [1] | outcome [2] | outcome [3] | outcome [4] | outcome [5] | outcome [6] | outcome [7]

CO/N=C(/C(=O)N[C@@H]1C(=O)N2C(C(=O)[O-])=C(C[n+]3ccn4ncccc43)CS[C@H]12)c1nsc(N)n1
inactive: Potency [1] | outcome [2] | outcome [3] | outcome [4] | outcome [5] | outcome [6] | outcome [7]

CC(C)NCC(O)c1ccc2ccccc2c1 (configuration not stated)
inactive: Potency [1] | outcome [2] | outcome [3] | outcome [4] | outcome [5] | outcome [6] | outcome [7]

CC(=O)O[C@H]1C[C@@H]2CC[C@@]1(C)C2(C)C
inactive: Potency [1] | outcome [2] | outcome [3] | outcome [4] | outcome [5] | outcome [6] | outcome [7]

O=C(O)CNC(=O)CNC(=O)CNC(=O)CSC(=O)c1ccccc1
inactive: Potency [1] | outcome [2] | outcome [3] | outcome [4] | outcome [5] | outcome [6] | outcome [7]

CC/C(C)=N\O[Si](C)(O/N=C(\C)CC)O/N=C(\C)CC
inactive: Potency [1] | outcome [2] | outcome [3] | outcome [4] | outcome [5] | outcome [6] | outcome [7]

CC1(C)Cc2cccc(N)c2O1
inactive: Potency [1] | outcome [2] | outcome [3] | outcome [4] | outcome [5] | outcome [6] | outcome [7]

CC1(C)[C@H]2CC[C@](C)(C2)[C@H]1O
inactive: Potency [1] | outcome [2] | outcome [3] | outcome [4] | outcome [5] | outcome [6] | outcome [7]

CC1(C)Oc2ccc(C#N)cc2[C@@H](N2CCCC2=O)[C@@H]1O
inactive: Potency [1] | outcome [2] | outcome [3] | outcome [4] | outcome [5] | outcome [6] | outcome [7]
